Screens (PubChem BioAssay)
D1 PAM: enhances dopamine response at the human D1 receptor | HEK293 TREx D1 cells, calcium flux, dopamine EC20 potentiation | potentiation, % at 10 µM | 360,000 tested, 0.036% active; in the data active = potentiation above about 30%; note: 0% is about no effect
D3 ag: agonists of human D3 dopamine receptor. P35462. 410,000 tested, 0.58% active. D3R DiscoveRx beta-arrestin cells, luminescence, 90 min. max activation, %; in the data active = max activation above about 30%; note: 0% is about no effect
Target sequence (P35462 whole entry, looked up): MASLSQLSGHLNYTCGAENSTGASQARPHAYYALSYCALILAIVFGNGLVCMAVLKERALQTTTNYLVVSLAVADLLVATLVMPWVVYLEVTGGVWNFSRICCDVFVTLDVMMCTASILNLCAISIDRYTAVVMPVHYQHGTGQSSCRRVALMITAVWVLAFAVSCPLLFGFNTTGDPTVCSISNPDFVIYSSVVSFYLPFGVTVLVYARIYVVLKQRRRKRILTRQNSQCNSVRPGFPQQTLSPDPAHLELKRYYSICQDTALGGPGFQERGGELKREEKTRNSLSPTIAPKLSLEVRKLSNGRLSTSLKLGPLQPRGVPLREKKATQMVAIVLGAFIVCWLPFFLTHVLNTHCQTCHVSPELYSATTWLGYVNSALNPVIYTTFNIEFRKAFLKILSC
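Agonist-mode cell screen: cells plated at 1500/well and incubated overnight at 37 °C, then exposed to library compounds for 90 min at 37 °C. Detection reagent was added for 30–60 min at room temperature, and luminescence was read.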
D3 antag: antagonists of human D3 dopamine receptor. 360,000 tested, 2.5% active. D3R cells, DiscoveRx beta-arrestin luminescence, antagonist mode; stronger effect = lower value. P35462. max response, negative = inhibition, %; in the data active = max response below about -50%; inconclusive = no clear call, values can overlap the other calls; note: % is set by controls: 0 for no effect and ±100 for the full control effect
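Cells expressing the human receptor were seeded at 1500 cells/well, incubated overnight at 37 degrees C in 5% CO2, then exposed to library compounds with dopamine controls for 90 minutes at 37 degrees C before luminescent detection.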
D1 antagonist: human D1 dopamine receptor antagonism | AID 504652 | HEK293 TREx D1 cells, calcium flux, dopamine EC80; stronger effect = lower value | activity change, negative = inhibition, % at 10 µM | 360,000 tested, 3.2% active; in the data active = activity change below about -30%; note: % is set by controls: 0 for no effect and ±100 for the full control effect
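Inducible Hek293 Trex D1 cells (tetracycline, overnight, 30 C). Calcium dye 30–90 min RT. Antagonist mode: EC80 dopamine added after 180 s compound read.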
D1 agonist: human D1 receptor agonism | P21728 | HEK293 T-REx D1 cells, calcium flux, agonist mode | activation, % at 2 µM | 360,000 tested, 1% active | AID 504660; in the data active = activation above about 30%; note: 0% is about no effect
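Agonism was scored from calcium flux recorded over 180 s (1 read/s) after pintool compound addition, following a 10-cycle baseline. Cells were inducible force-coupled HEK293 TREx D1, plated overnight at 30 C and loaded with no-wash calcium dye.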
ERG Ets-DNA blk: inhibitors of human ERG Ets domain-DNA interaction; P11308; fluorescence polarization, His-ERG Ets domain / labelled DNA; Potency, µM (series often up to 76.9 µM), without a hit: at the top dose FP activity, negative = inhibition, most hits filed as inhibitors; 370,000 tested, 0.028% active; active = well fitted inhibition curve with a large enough effect in the polarisation, with a control signal flat; inconclusive = small, poorly fitted or top-dose-only effect, or effect the other way, or a change in a side signal; inactive = no such curve, though single readings can be large or run the other way; the % refers to the polarisation;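 note: polarization taken with two DNA probes labelled with fluorescein and Texas red; potency is the fitted concentration of half-maximal effect; % of control where 0% means no effect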
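His-tagged ERG Ets domain (1 uM in the protein solution; 300mM KCl, 50mM Tris-HCl, 1mM EDTA, 1mM DTT, pH 7.5) received compound, then a probe mix of 5 nM fluorescein-DNA and 100nM Texas-615-DNA. Fluorescence polarization was read for both dyes.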
* hit, by the source's call; ! = not confirmed by another sample. Only some compounds are listed: those with a hit (about 6.1% of all), similar ones and a draw of the others.

Screening C=CCN(CC(=O)NC1CCS(=O)(=O)C1)S(=O)(=O)c1ccccc1C(F)(F)F (stereo not drawn) returned D1 PAM -7, D3 ag 4, D3 antag -9, D1 antagonist 1, D1 agonist 3 and ERG Ets-DNA blk -10%.
For CCCC(=O)Nc1ccc2c(c1)nc(CCN1CCN(c3ccccn3)CC1)n2C the results were D1 PAM -4, D3 ag 57*, D3 antag -5, D1 antagonist 0, D1 agonist 3 and ERG Ets-DNA blk 0%.
COc1ccc(-c2n(CC(=O)OC3CC(C)CCC3C(C)C)c3ccccc3[n+]2C)cc1 (stereo not drawn) was read as D1 PAM 6, D3 ag -27, D3 antag -86*, D1 antagonist 17, D1 agonist 3 and ERG Ets-DNA blk inconclusive.
Screening CSc1ncccc1C(=O)NCC(c1cccs1)N1CCOCC1 (stereo not drawn) returned D1 PAM -3, D3 ag -2, D3 antag 2, D1 antagonist -80*, D1 agonist 3 and ERG Ets-DNA blk -1%.
For COc1ccc(S(=O)(=O)n2ccc(C)n2)cc1C the results were D1 PAM 3, D3 ag 2, D3 antag 11, D1 antagonist 0 and D1 agonist -1.
For O=C(O)CN1C2=NCCCN2c2ccccc21 the results were D1 PAM -7, D3 ag -2, D3 antag -17, D1 antagonist 9, D1 agonist 3 and ERG Ets-DNA blk -17%.
For COC(=O)c1cc(S(=O)(=O)N2CCOCC2)c(Cl)cc1N1CCOCC1 the results were D1 PAM -4, D3 ag 2, D3 antag inconclusive, D1 antagonist 1, D1 agonist 0 and ERG Ets-DNA blk 3%.
Screening CCn1c2ccccc2c2nnc(SCC(=O)NC3CCS(=O)(=O)C3)nc21 (stereo not drawn) returned D1 PAM -5, D3 ag -1, D3 antag 0, D1 antagonist -19, D1 agonist 5 and ERG Ets-DNA blk -3%.
Cc1ccc(C(=O)Cc2nc3ccccc3[nH]2)cc1 was read as D1 PAM -1, D3 ag -12, D3 antag -51*, D1 antagonist -10, D1 agonist 3 and ERG Ets-DNA blk 2%.
For Cc1ccc(NC(=O)N2CCC(C(=O)NCC(C)C)CC2)cc1 the results were D1 PAM 2, D3 ag 1, D3 antag 30, D1 antagonist 3, D1 agonist 0 and ERG Ets-DNA blk -8%.
For C#CCOc1c(Br)cc(/C=C2/C(=O)ON=C2C)cc1OC the results were D1 PAM -7, D3 ag 5, D3 antag -12, D1 antagonist -1, D1 agonist 1 and ERG Ets-DNA blk 2%.
`COc1ccc(-c2cc(N)n(S(=O)(=O)c3c(F)c(F)c(F)c(F)c3F)n2)cc1OC` gave D1 PAM -2, D3 ag -25, D3 antag -56*, D1 antagonist -18, D1 agonist -1 and ERG Ets-DNA blk 0%.
CS(=O)(=O)N(Cc1ccccc1)c1ccc(C(=O)NCCSCc2ccco2)cc1 was read as D1 PAM -4, D3 ag -1, D3 antag -2, D1 antagonist -7, D1 agonist 9 and ERG Ets-DNA blk 5%.
O=C(OCCCN1CCCC1)C1(c2ccccc2)CCCC1 was read as D1 PAM 16, D3 ag -1, D3 antag -54*, D1 antagonist 19, D1 agonist 11 and ERG Ets-DNA blk 4%.
`O=C1CN(C(=O)Cc2ccc(F)cc2)C(c2ccccc2)c2cc(Br)ccc2N1` (stereo not drawn) gave D1 PAM 3, D3 ag 6, D1 antagonist 27, D1 agonist 11 and ERG Ets-DNA blk 0%.
Screening Cc1ccc(C(OC(=O)c2ccco2)C(=O)NC2CCCCC2)cc1 (stereo not drawn) returned D1 PAM -10, D3 ag -8, D3 antag 14, D1 antagonist 24, D1 agonist 0 and ERG Ets-DNA blk -6%.
O=C(CNC(=O)c1ccccc1)NCCc1ccc(O)c(O)c1 was read as D1 PAM -5, D1 antagonist -39* and D1 agonist 4.
CC(C)[C@@H]1CN=C(N)N1C[C@@H]1CCCN1C[C@H](C)N1C[C@@H](Cc2ccccc2)N(CCc2ccc(Cl)c(Cl)c2)C1=N was read as D3 ag -20, D3 antag -60* and ERG Ets-DNA blk -5%.
Screening Cc1cc(C)cc(NC(=O)c2cnn(-c3ccc(C)c(C)c3)c2C2CCNCC2)c1 returned D1 PAM -4, D3 ag -3, D1 antagonist 3, D1 agonist 12 and ERG Ets-DNA blk 0%.
Screening Cc1cc(C)c(S(=O)(=O)Nc2cccc(S(=O)(=O)NC3=NCCC3)c2)c(C)c1 returned D1 PAM -2, D3 ag -1, D3 antag 5, D1 antagonist 2, D1 agonist 6 and ERG Ets-DNA blk -3%.
Cc1ccc(S(=O)(=O)CC(=O)Nc2ncc([N+](=O)[O-])s2)cc1 was read as D1 PAM -8, D3 ag -5, D3 antag -3, D1 antagonist -4, D1 agonist 3 and ERG Ets-DNA blk -3%.
`Cc1ccc(Nc2nc3ccccc3c3nncn23)c(Cl)c1` gave D1 PAM 1, D3 ag -6, D1 antagonist 0, D1 agonist 0 and ERG Ets-DNA blk -4%.
O=c1[nH]c2ccc(NCc3ccc(-c4ccc(F)cc4)o3)cc2[nH]1 was read as D1 PAM -2, D3 ag -7, D1 antagonist -6, D1 agonist 33* and ERG Ets-DNA blk -7%.
N#C/C(=C\c1ccc(N2CCOCC2)o1)C(=O)Nc1ccc(O)cc1 was read as D1 PAM 3, D3 ag -16, D3 antag inconclusive, D1 antagonist -23, D1 agonist 41* and ERG Ets-DNA blk 18%.
`O=C(C1CCCN(Cc2cccc(F)c2)C1)N1CCCCC1` (stereo not drawn) gave D1 PAM -3, D3 ag -8, D3 antag -73*, D1 antagonist -10, D1 agonist 1 and ERG Ets-DNA blk 1%.
For COc1cc2ncnc(NCc3ccccc3)c2cc1OC the results were D1 PAM -8, D3 ag 2, D3 antag 5, D1 antagonist -2, D1 agonist 2 and ERG Ets-DNA blk -3%.
CCCSc1nnc(N2C(=O)C(O)=C(C(=O)c3ccco3)C2c2ccccc2F)s1 (stereo not drawn) was read as D1 PAM -4, D3 ag 6, D3 antag 0, D1 antagonist -15, D1 agonist 97* and ERG Ets-DNA blk 2%.
